Hits are enriched below; roughly 2.9% of the tested compounds scored in any of these assays.
Beta2AR agonist – activates human beta-2 adrenergic receptor causing internalization | P07550 | Am2.2-beta2AR cells, FAP receptor internalization, flow cytometry | response, % (no concentration beside the values) | 340,000 compounds, 0.43% hits;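 active means response above a set limit, near 3 SD of response in nonfluorescent compounds, cut at about 42% in these data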
Target sequence (P07550 whole entry, looked up): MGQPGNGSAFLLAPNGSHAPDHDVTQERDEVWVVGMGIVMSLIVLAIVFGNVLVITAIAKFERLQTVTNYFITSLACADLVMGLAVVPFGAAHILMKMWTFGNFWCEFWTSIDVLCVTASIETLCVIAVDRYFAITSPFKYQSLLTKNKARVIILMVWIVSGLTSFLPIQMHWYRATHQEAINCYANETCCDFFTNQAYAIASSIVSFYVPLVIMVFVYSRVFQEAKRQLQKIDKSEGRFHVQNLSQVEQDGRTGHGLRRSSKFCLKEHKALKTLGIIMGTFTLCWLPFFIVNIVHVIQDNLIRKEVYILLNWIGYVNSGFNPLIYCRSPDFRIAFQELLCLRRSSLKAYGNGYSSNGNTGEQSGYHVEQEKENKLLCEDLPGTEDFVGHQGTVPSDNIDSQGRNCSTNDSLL
PP1 counter – counter-screen for PP5 inhibitors: inhibitors of human PP1-alpha. 320,000 compounds, 0.9% hits. inhibition, % at 6.7 µM. purified PP1alpha, OMFP fluorescence. AID 2235;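 active means inhibition above the mean inhibition of all tested compounds plus 3 SD, computed separately for each screening campaign, cut at about 15% in these data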
Exocytosis inh – blocks lytic granule exocytosis | TALL-104 LAMP-1 surface exposure, flow cytometry; cells stimulated with thapsigargin and PMA | inhibition, % at 10 µM | 360,000 compounds, 0.66% hits | AID 651702;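 active means inhibition above about 55%, limit read from the data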
NadD block – inhibitors of Staphylococcus aureus NadD; purified NadD enzyme, colorimetric absorbance read-out; inhibition, % at 20 µM; 360,000 compounds, 0.78% hits; AID 602399; in the data active means inhibition above about 26%
GRK2 aptamer HTS – human GRK2 inhibition via aptamer displacement | bead flow cytometry, FAM-aptamer displacement from GRK2 | inhibition of aptamer binding, % at 10 µM | 330,000 compounds, 0.59% hits | P25098;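 active means inhibition of aptamer binding above 40%, roughly 3 SD of noise, on plates passing a quality check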;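 further: median bead fluorescence of bound FAM aptamer so fluorescent compounds give negative values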
NadD conf – NadD (S. aureus) inhibition, single concentration confirmation; purified S. aureus NadD, colorimetric enzyme assay; 2,000 compounds, 13% hits; shares compounds with NadD block; inhibition, % at 20 µM; in the data active means inhibition mostly above about 42%, no sharp cut-off; inactive means mostly below about 42%
Each line names hits and unclear results; the compound was inactive in the other large screens (follow-up assays come after a bar, where shown).

Cc1ccc(NC(=O)c2ccccc2)cc1	none
O=[N+]([O-])c1ccc(-c2nn(-c3ccccc3)cc2/C=N/n2c(-c3cccs3)n[nH]c2=S)cc1	NadD block 43 | NadD conf inactive
Cc1nc2c(c(=O)n1CCC1=CCCCC1)c1nc3ccccc3nc1n2/N=C/c1ccco1	NadD block 49 | NadD conf inactive
CC(C)(C)OC(=O)N1CCCC(C(=O)Nc2ccc(C(=O)N3CCOCC3)cc2)C1 (centres undefined)	none (no result: PP1 counter)
COCCN1C=C2C(=O)C(C)(OC(=O)CCC(=O)OC)C(=O)C(Br)=C2C=C1c1ccc(OC)cc1 (centres undefined)	none
COc1cc2c(cc1OC)C(CNC(=O)C=Cc1ccccc1)C2 (centres undefined)	none (no result: Beta2AR agonist, PP1 counter, GRK2 aptamer HTS)
CCOc1ccc(CCN2C(=O)C(=O)N([C@@H](CC(C)C)CN3CCC[C@H]3CN3C(=O)C(=O)NC[C@@H]3Cc3ccccc3)C[C@@H]2Cc2ccc(O)cc2)cc1	NadD block 35 (no result: Beta2AR agonist, PP1 counter, GRK2 aptamer HTS) | NadD conf inactive
Fc1cc(NC(=S)NCc2ccc(CNC(=S)Nc3ccc(Cl)c(F)c3)cc2)ccc1Cl	NadD block 36 | NadD conf inactive
COc1ccccc1-n1c(SCc2cc(=O)oc3cc(O)ccc23)nc2ccccc2c1=O	NadD block 32 | NadD conf 58
CC1Nc2ncnc(N3CCc4ccccc4C3)c2N(Cc2ccc(Cl)cc2)C1=O (centres undefined)	NadD block 43 (no result: GRK2 aptamer HTS) | NadD conf inactive
Clc1ccc(-c2ccc(-c3nn4c(-c5ccco5)nnc4s3)o2)cc1	NadD block 35 | NadD conf inactive
Oc1ccc(CN2CCN(c3ccccc3)CC2)c2cccnc12	none
O=C(N/N=C/c1ccc([N+](=O)[O-])o1)c1cn(-c2ccccc2)nc1-c1ccccc1	NadD block 31 | NadD conf inactive
Cc1ccc(C(=O)OCC(=O)Nc2sc3c(c2C#N)CCCCC3)cc1NC(=O)c1ccco1	NadD block 36 | NadD conf inactive
C/C(=N\OCc1ccc(C#N)cc1)c1ccccc1	none
CCN(CC(=O)NCc1cccs1)C(=O)c1cccc(S(=O)(=O)N2CC(C)OC(C)C2)c1 (centres undefined)	none (no result: PP1 counter)
Cc1cc(C)cc(NC(=O)Cn2c(=O)oc3cc(S(=O)(=O)N4CC(C)CC(C)C4)ccc32)c1 (centres undefined)	NadD block 36 | NadD conf inactive
N#Cc1cccc(NC(=S)Nc2ccccc2)c1	none
O=C(/C=C/c1ccc2ccccc2c1)c1ccoc1	NadD block 30 | NadD conf inactive
O=[N+]([O-])c1ccc(Nc2cccc3c2[nH]c2c(-c4ccccc4)nccc23)c([N+](=O)[O-])c1	NadD block 44 (no result: PP1 counter, GRK2 aptamer HTS) | NadD conf inactive
Cc1ccc(Nc2nc(-c3sc(NC(=O)c4ccco4)nc3C)cs2)cc1	NadD block 33 | NadD conf inactive
COc1ccc(CCNC(=O)Nc2nc(CN)cs2)cc1OC	none (no result: Beta2AR agonist, PP1 counter, GRK2 aptamer HTS)
CCC(=O)Nc1cccc(-c2ccc(N3CCN(C)CC3)nn2)c1	none
CCCc1cc(=O)[nH]c(SCC(=O)N2CCCCCC2)n1	none (no result: PP1 counter)
Cc1ccc(-n2sc3cc(F)ccc3c2=O)c(C)c1	none (no result: Beta2AR agonist, PP1 counter, GRK2 aptamer HTS)
Oc1ccc(C[C@H]2CN([C@@H](Cc3ccc(O)cc3)CN3CCC[C@@H]3CN3C(=S)NC[C@@H]3Cc3ccccc3)C(=S)N2CCc2ccccc2)cc1	NadD block 40 (no result: Beta2AR agonist, PP1 counter, GRK2 aptamer HTS) | NadD conf inactive
Oc1ccc(C[C@H]2CN([C@@H](Cc3ccccc3)CN3CCCC3CN3C(=S)NC[C@@H]3Cc3ccccc3)C(=S)N2CCc2ccccc2)cc1 (some centres undefined)	NadD block 37 (no result: Beta2AR agonist, PP1 counter, GRK2 aptamer HTS) | NadD conf inactive
COCCn1c(SCc2nc3scc(-c4ccc(Cl)cc4)c3c(=O)[nH]2)nnc1-c1cccc(C)c1	PP1 counter 16, NadD block 33 | NadD conf inactive
CC(=O)Nc1cc(OC(=O)c2ccco2)cc(OC(=O)c2ccco2)c1	none
Cc1ccc(C(=O)OCC(=O)Nc2ccccc2)cc1NC(=O)c1ccco1	none
Nc1ccc(-c2nc3ccc(N)cc3[nH]2)cc1	NadD block 66 | NadD conf inactive
C[C@H](CO)N1C[C@H](C)[C@@H](CN(C)C(=O)C2CCOCC2)Oc2ncc(Br)cc2C1=O	none (no result: Beta2AR agonist, PP1 counter, GRK2 aptamer HTS)
CCc1ccc(-c2cc(C)no2)cc1S(=O)(=O)NCCc1ccc(OC)c(OC)c1	none
Cc1ccc(S(=O)(=O)CCC(=O)Nc2cccc(C)c2)cc1	none
COc1ccc(CN2C(=O)C(Cc3ccccc3)Nc3ncnc(N4CCN(c5ccccc5)CC4)c32)cc1 (centres undefined)	none
CC(=O)Nc1nc(SCC(=O)NCc2ccc(F)cc2)[nH]c(=O)c1NC(=O)c1cccs1	none
Cc1nc(SCC(=O)c2cc3ccccc3oc2=O)c(C#N)c(-c2ccccc2)c1C(=O)Nc1ccccc1	NadD block 28 | NadD conf inactive
O=C(Cn1nc(-c2ccccc2)ccc1=O)Nc1ccc(N2CCN(C(=O)c3cccs3)CC2)cc1	NadD block 29 | NadD conf inactive
CC(C)(C)CC(=O)Nc1nnc(SCC(=O)N2CCCCC2)s1	none
CCOc1ccccc1Nc1nc(-c2sc(NC(=O)c3ccco3)nc2C)cs1	NadD block 31 | NadD conf inactive
Cc1ccc(-c2cc(C(=O)N/N=C/c3ccc([N+](=O)[O-])o3)c3ccccc3n2)o1	NadD block 32 (no result: PP1 counter) | NadD conf inactive
COc1ccc(C(=O)Nc2cccc(-c3cc4ccccc4oc3=O)c2)cc1[N+](=O)[O-]	PP1 counter 16, NadD block 35 | NadD conf inactive
O=C(Nc1nnc(S(=O)(=O)N2CCCCCC2)s1)c1ccc(Cl)cc1	NadD block 31 | NadD conf inactive
Cc1nn(CCC(=O)O)c2nc(-c3cccnc3)cc(C(F)(F)F)c12	none
Cc1ccc(Nc2nc3ccccc3nc2Nc2c(C)n(C)n(-c3ccccc3)c2=O)cc1	NadD block 35 | NadD conf inactive
CC(OC(=O)c1ccc(NC(=O)CC#N)cc1)C(=O)NC(c1ccccc1)c1ccccc1 (centres undefined)	none (no result: PP1 counter)
O=C(NC(=S)Nc1ccc(S(=O)(=O)Nc2nccs2)cc1)c1ccc(Br)o1	none
Cn1nnc2cc(NC(=O)Nc3cccc(C(F)(F)F)c3)ccc21	none
Cc1c(Cl)cccc1Nc1n[nH]c(=S)s1	NadD block 32 (no result: PP1 counter, GRK2 aptamer HTS) | NadD conf inactive
CCOc1ccc(Br)cc1S(=O)(=O)Nc1ccc(C(=O)OCC(=O)Nc2ccc(C#N)cc2)cc1	NadD block 34 | NadD conf inactive
